Hits are enriched below; roughly 18% of the tested compounds scored in any of these assays.
IL-1B inflam inh = inflammasome signaling inhibition, IL-1 beta readout; THP-1 LPS/ATP IL-1B secretion, AlphaLISA, 16 h; active compounds read low; activity change, % at 57.5 µM; 360,000 tested, 4.7% active; AID 743279; in the data active means activity change below about -50%; inconclusive means mostly about -30% to -49%
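THP-1 cells pretreated 1 hr with compounds (up to 57.5 uM final), then stimulated with LPS (250 ng/mL final) plus ATP (1.25 mM final); secreted IL-1B measured by AlphaLISA after 16 hr, decreased signal indicating inhibition.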
TDP1 cell CPT = DT40-hTDP1 cell growth loss with CPT; chicken DT40 Tdp1-/-;hTDP1 cells + 20 nM CPT, ATP luminescence, 48 h; Potency, µM (top dose mostly 46.2 µM), actives largely listed as inhibitors; 420,000 tested, 12% active; further: nearly all actives have a fitted effect of over 55% in size
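Chicken DT40 Tdp1-/- cells stably complemented with human TDP1 were seeded at 400 cells/well in medium containing 20 nM camptothecin, exposed to pin-transferred compounds, and grown at 37 °C for at least 48 hr. Viability was read as ATP luminescence.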
RORg inh = ROR gamma (mouse) transcription inhibition. P51450. Drosophila S2 Gal4-RORgamma UAS-luciferase reporter, 20 h. Potency, µM (highest dose often 53.6 µM), usual class: inhibitors. 310,000 tested, 5.4% active. AID 2551; further: nearly all actives have a fitted effect of over 60% in size
Target sequence (P51450 whole entry, looked up, the tested form may be a part): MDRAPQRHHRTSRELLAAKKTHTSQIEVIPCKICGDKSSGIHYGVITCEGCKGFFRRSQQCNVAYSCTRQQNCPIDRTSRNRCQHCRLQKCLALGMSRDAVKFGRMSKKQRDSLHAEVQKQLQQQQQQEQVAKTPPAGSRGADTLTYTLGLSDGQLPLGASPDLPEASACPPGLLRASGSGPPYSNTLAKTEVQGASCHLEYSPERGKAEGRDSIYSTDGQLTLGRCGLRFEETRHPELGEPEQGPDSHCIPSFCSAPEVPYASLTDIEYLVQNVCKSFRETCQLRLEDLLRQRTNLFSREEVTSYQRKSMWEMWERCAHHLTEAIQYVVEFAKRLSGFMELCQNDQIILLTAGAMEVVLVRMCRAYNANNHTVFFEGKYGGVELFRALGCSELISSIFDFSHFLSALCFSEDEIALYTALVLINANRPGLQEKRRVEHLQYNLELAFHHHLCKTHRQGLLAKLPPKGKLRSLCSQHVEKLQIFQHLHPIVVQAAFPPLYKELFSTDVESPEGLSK
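Luciferase reporter read in Schneider cells carrying Gal4-RORγ (mouse) and UAS-Photinus luciferase; cells given compound 1 h before 700 uM copper sulfate induction, then incubated 20 h at ambient temperature.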
TDP1 cell noCPT = qHTS for Inhibitors of human tyrosyl-DNA phosphodiesterase 1 (TDP1): qHTS in cells in absence of CPT. DT40 Tdp1-/- hTDP1 cells, no CPT, ATP luminescence, 48 h. Potency, µM (series often up to 46.2 µM), actives largely listed as inhibitors. 420,000 tested, 15% active; further: nearly all actives have a fitted effect of over 55% in size
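DT40 Tdp1-/-;hTDP1 cells, no CPT (DMSO vehicle only), 400 cells/well; compounds pin-transferred; ≥48 hr, 37 °C; CellTiter-Glo 30 min RT dark, luminescence read.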
Gal4-VP16 FLuc = inhibits Gal4-VP16 luciferase reporter, ROR gamma counter-screen. Drosophila S2 Gal4-VP16 UAS-luciferase, luminescence, 20 h. Potency, µM (highest dose often 53.6 µM), hits mostly inhibitors. 310,000 tested, 3.5% active. AID 2546;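 further: Gal4-VP16 expression switched on by copper sulfate through the metallothionein promoter; nearly all actives have a fitted effect of over 50% in size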
LDHA block = inhibitors of human lactate dehydrogenase A | activity change, % (values are at about 110 or 230 µM) | purified LDHA, NADH/diaphorase-resazurin fluorescence; active compounds read low | 480,000 tested, 0.15% active | P00338 | AID 1347041; in the data active means activity change below about -30%; inconclusive means mostly about -25% to -30%
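LDH5 2 nM; NADH 0.06 mM, pyruvate 0.2 mM; 200 mM Tris pH 7.4, EDTA, Tween-20; 5 min RT. Detection: diaphorase 0.133 mg/mL + resazurin 37 µM, fluorescence ex540/em590 at 0 and 20 min; normalized to enzyme-free and DMSO wells.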
Each line names hits and unclear results; the compound was inactive in the other large screens. Unless noted, the call rests on the fitted dose curve; in most records, active means well fitted curve in the direction sought with a large enough effect; inconclusive means small, poorly fitted or top-dose-only effect, or another doubt; inactive means no such curve, though single readings can be large; an effect the other way counts as inactive or inconclusive.

Cn1c(=O)n(C)c2cc(N3CCOCC3)c(NS(=O)(=O)c3ccc(Br)cc3)cc21	TDP1 cell CPT 15µM, TDP1 cell noCPT inconclusive (no result: IL-1B inflam inh, RORg inh, Gal4-VP16 FLuc)
COc1ccc(CNc2cc(NCCCO)c([N+](=O)[O-])c3nonc23)cc1	TDP1 cell CPT 21µM, TDP1 cell noCPT 6.5µM, Gal4-VP16 FLuc inconclusive
CCOc1ccc2cc(-c3csc(Nc4ccc(F)cc4)n3)c(=O)oc2c1	none (no result: IL-1B inflam inh, TDP1 cell CPT, RORg inh, TDP1 cell noCPT, Gal4-VP16 FLuc)
Nc1nc(-c2ccccc2)c(-c2ccc([N+](=O)[O-])cc2)s1	TDP1 cell CPT inconclusive, TDP1 cell noCPT inconclusive
COc1cccc(C(=O)Cn2c(Br)nc3c2c(=O)n(C)c(=O)n3C)c1	TDP1 cell CPT inconclusive, TDP1 cell noCPT 9.2µM
CCOC(=O)CCCCCC(=O)Nc1ccc2c(c1)C(=O)N([C@H](C)CO)C[C@H](C)[C@H](CN(C)C(=O)C1CCCCC1)OCCCC[C@@H](C)O2	TDP1 cell CPT inconclusive, TDP1 cell noCPT 20.6µM (no result: RORg inh, Gal4-VP16 FLuc)
O=C(Nc1nnc(-c2ccc(F)cc2)o1)C1CCN(S(=O)(=O)c2ccccc2C(F)(F)F)CC1	none (no result: IL-1B inflam inh, TDP1 cell CPT, RORg inh, TDP1 cell noCPT, Gal4-VP16 FLuc)
NC1(C#Cc2ccc3c(=O)c4ccccc4sc3c2)CCCCC1	TDP1 cell CPT 26µM, TDP1 cell noCPT inconclusive (no result: RORg inh, Gal4-VP16 FLuc)
O=C(Nc1cccc(NC(=O)C2CCCCC2)c1)C1CCCCC1	none (no result: IL-1B inflam inh, TDP1 cell CPT, RORg inh, TDP1 cell noCPT, Gal4-VP16 FLuc)
N#Cc1cc2c(nc1SCC(=O)Nc1sc3c(c1C#N)CCC3)CCCC2	IL-1B inflam inh -60, TDP1 cell CPT inconclusive, TDP1 cell noCPT 12µM
Cc1nc(SC2CCOC2=O)c2c(C)c(C)sc2n1 (stereo not drawn)	RORg inh 11.2µM, Gal4-VP16 FLuc 15.8µM
Cn1c(=O)c2nc(SCC(=O)O)n(Cc3ccccc3)c2n(C)c1=O	none (no result: IL-1B inflam inh, TDP1 cell CPT, RORg inh, TDP1 cell noCPT, Gal4-VP16 FLuc)
C(=N\N1CCN(Cc2ccccc2)CC1)/c1ccc(-c2ccccc2)cc1	TDP1 cell noCPT inconclusive
Cc1c(C(=O)N(C)Cc2nc3ccsc3c(=O)[nH]2)cnn1-c1ccccc1F	none (no result: IL-1B inflam inh, TDP1 cell CPT, RORg inh, TDP1 cell noCPT, Gal4-VP16 FLuc)
CCN(c1ccc(OC)cc1)S(=O)(=O)c1nnc(NC(=O)CC(C)C)s1	IL-1B inflam inh -53.3
COc1cc(NC(=O)c2cc(-c3ccccc3)on2)cc(OC)c1OC	TDP1 cell CPT inconclusive, TDP1 cell noCPT 13µM
Cc1cc(Nc2ccc(Cl)cc2)n2ncnc2n1	none
COc1ccc(Cl)cc1-n1ccc2c(cnc3nc(C(F)(F)F)nn32)c1=O	none (no result: IL-1B inflam inh, TDP1 cell CPT, RORg inh, TDP1 cell noCPT, Gal4-VP16 FLuc)
COc1ccc(-c2csc(C(C)(O)c3ccccc3)n2)cc1OC (stereo not drawn)	TDP1 cell CPT inconclusive, TDP1 cell noCPT inconclusive (no result: RORg inh, Gal4-VP16 FLuc)
CC(=O)C1=C(C)NC(SCC(=O)c2ccc(Cl)cc2)=C(C#N)C1CC(C)C (stereo not drawn)	RORg inh 11µM, TDP1 cell noCPT inconclusive, Gal4-VP16 FLuc inconclusive
Cc1nnc(N2CCN(C(=O)NCCC(C)C)CC2)c2nn(-c3ccc(Cl)cc3)c(C)c12	none (no result: IL-1B inflam inh, RORg inh, Gal4-VP16 FLuc)
COc1ccc(NS(=O)(=O)c2ccc(OC)c(N(C)S(=O)(=O)c3ccc(Cl)cc3)c2)cc1	IL-1B inflam inh -83, TDP1 cell CPT 10µM, RORg inh inconclusive, TDP1 cell noCPT 6.5µM, Gal4-VP16 FLuc 11µM
Cc1noc(C)c1COc1cccc(C(=O)Nc2ccccc2)c1	none (no result: RORg inh, Gal4-VP16 FLuc)
COc1cccc(CS(=O)(=O)c2nnnn2-c2ccccc2)c1	RORg inh 7.1µM (no result: IL-1B inflam inh, TDP1 cell CPT, TDP1 cell noCPT, LDHA block)
Cn1c(-c2ccc(-c3ccccc3)cc2)c[nH]c1=S	TDP1 cell CPT 8.2µM, RORg inh 0.79µM, TDP1 cell noCPT inconclusive, Gal4-VP16 FLuc 2.2µM
Fc1cccc(Cc2noc(CN3CCCCC3CCc3ccccn3)n2)c1 (stereo not drawn)	IL-1B inflam inh -79, TDP1 cell noCPT inconclusive, Gal4-VP16 FLuc inconclusive
Cc1ccc(CN2CCC[C@]3(N[C@H](c4ccccc4)[C@@H]4C(=O)N(Cc5ccccc5)C(=O)[C@@H]43)C2=O)cc1	TDP1 cell CPT 26µM, TDP1 cell noCPT 16µM (no result: RORg inh, Gal4-VP16 FLuc)
CN1CCN(CC(=O)Nc2ccccc2Oc2ccccc2)CC1	none
Cc1ccc(F)cc1C(=O)N1CCCCC1c1cc(C(=O)NCc2ccccc2)no1 (stereo not drawn)	TDP1 cell CPT 13µM, TDP1 cell noCPT inconclusive (no result: RORg inh, Gal4-VP16 FLuc)
COc1ccc(C(=O)Nc2oc3ccc(Cl)cc3c(=O)c2-c2ccccc2)cc1OC	none (no result: IL-1B inflam inh, TDP1 cell CPT, RORg inh, TDP1 cell noCPT, Gal4-VP16 FLuc)
Cc1cccc(C)c1NC(=O)/C(=C/c1ccco1)c1ccccc1	TDP1 cell CPT 18µM, RORg inh inconclusive, TDP1 cell noCPT 13µM, Gal4-VP16 FLuc 13µM
Cc1csc(NC(=O)CSc2nnc3c4ccccc4nc(C(C)(C)C)n23)n1	TDP1 cell CPT 4.6µM, TDP1 cell noCPT 5.8µM
COc1cccc(N2C(=O)CC(NNC(=O)c3cccs3)C2=O)c1 (stereo not drawn)	none
COc1ccc(-c2csc(C(C)(O)c3cccc(F)c3)n2)cn1 (stereo not drawn)	TDP1 cell CPT 23µM, TDP1 cell noCPT 23µM (no result: RORg inh, Gal4-VP16 FLuc)
O=C1CCc2cc(C(=O)NCCc3ccc4c(c3)OCCO4)ccc2N1	none (no result: IL-1B inflam inh, TDP1 cell CPT, RORg inh, TDP1 cell noCPT, Gal4-VP16 FLuc)
Cc1nc(CNC(=O)N(C)Cc2ccc3c(c2)OCO3)cs1	none (no result: IL-1B inflam inh, TDP1 cell CPT, RORg inh, TDP1 cell noCPT, Gal4-VP16 FLuc)

High-throughput results deposited in PubChem BioAssay by National Center for Advancing Translational Sciences (NCATS).
